RBX1-CUL1 inh = blocks human RBX1-Cullin-1 di-ubiquitin formation; P62877+Q13616; 140,000 compounds, 0.6% hits; inhibition, % at 10 µM; AID 1347404; in vitro K48 di-Ub FRET, acceptor:donor ratio, 45 min; in the data active = inhibition above about 25%
Target sequence (P62877 whole entry, looked up): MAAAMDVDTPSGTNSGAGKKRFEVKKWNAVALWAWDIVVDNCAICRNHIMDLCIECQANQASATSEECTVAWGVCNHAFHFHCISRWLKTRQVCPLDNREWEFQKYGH
Target sequence (Q13616 whole entry, looked up): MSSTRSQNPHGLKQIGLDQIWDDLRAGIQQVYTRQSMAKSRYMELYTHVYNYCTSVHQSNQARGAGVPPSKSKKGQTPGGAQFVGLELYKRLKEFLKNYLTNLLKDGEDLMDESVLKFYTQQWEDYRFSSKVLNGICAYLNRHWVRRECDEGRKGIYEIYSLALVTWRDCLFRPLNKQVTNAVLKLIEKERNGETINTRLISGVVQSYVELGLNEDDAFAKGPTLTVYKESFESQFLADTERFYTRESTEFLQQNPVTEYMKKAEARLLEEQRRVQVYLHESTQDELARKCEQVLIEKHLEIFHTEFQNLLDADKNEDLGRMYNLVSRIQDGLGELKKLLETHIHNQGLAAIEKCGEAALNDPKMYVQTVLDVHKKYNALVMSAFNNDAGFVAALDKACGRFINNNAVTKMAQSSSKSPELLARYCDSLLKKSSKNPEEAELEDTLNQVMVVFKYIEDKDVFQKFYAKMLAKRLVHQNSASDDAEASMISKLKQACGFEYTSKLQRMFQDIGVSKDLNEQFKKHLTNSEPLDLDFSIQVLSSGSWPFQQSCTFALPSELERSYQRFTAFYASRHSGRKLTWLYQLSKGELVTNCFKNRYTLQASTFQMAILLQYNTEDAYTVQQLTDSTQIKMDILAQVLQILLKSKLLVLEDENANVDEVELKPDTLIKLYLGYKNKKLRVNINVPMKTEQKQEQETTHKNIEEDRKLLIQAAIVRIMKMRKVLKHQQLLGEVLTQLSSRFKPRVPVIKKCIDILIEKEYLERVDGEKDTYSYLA
Active calls of the source: *. This excerpt belongs to a sample that is enriched for hits.

For Cc1cccc(/C=C2/SC(=O)N(Cc3ccccc3C#N)C2=O)n1 the results were RBX1-CUL1 inh -0.6.
Cc1ccc(C(=O)C2C(=O)Oc3ccccc3C2=O)cc1 (configuration not stated) was read as RBX1-CUL1 inh -7.6.
For CCOCC(=O)Nc1ccccc1OC the results were RBX1-CUL1 inh 0.9.
CC1=NN(c2ccccc2)C(=O)/C1=C/c1ccc(-c2ccc(C)c(C(=O)O)c2)o1 was read as RBX1-CUL1 inh 2.6.
`COc1ccc(CN2CCN(C(C)=O)CC2)cc1OCC(O)CN(C)C(C)C` (configuration not stated) gave RBX1-CUL1 inh 6.7.
`CC(Sc1nc(-c2ccccc2)c(-c2ccccc2)[nH]1)C(=O)O` (configuration not stated) gave RBX1-CUL1 inh -3.4.
Cc1ccccc1N1C(=O)/C(=C/c2cccn2-c2cccc(C(=O)O)c2)C(=O)NC1=S was read as RBX1-CUL1 inh 102.3*.
For COc1cccc(C(=O)Oc2c(Sc3ccc(C)cc3)c(C)nn2C(C)(C)C)c1OC the results were RBX1-CUL1 inh -3.1.
CCc1ccc(N=C2NC(=O)/C(=C/c3cc(C)n(-c4ccncc4)c3C)S2)cc1 was read as RBX1-CUL1 inh 3.8.
For O=C(NC(N(Cc1ccccc1)CC1CCCO1)(C(F)(F)F)C(F)(F)F)c1ccco1 (configuration not stated) the results were RBX1-CUL1 inh -11.2.
CCOC(=O)c1ccc(NN2C(=O)c3ccc(Br)cc3C2=O)c([N+](=O)[O-])c1 was read as RBX1-CUL1 inh -4.1.
For Cc1ccc(C(=O)Nc2cccc(Cl)c2Cl)cc1[N+](=O)[O-] the results were RBX1-CUL1 inh 4.4.
For COc1cc2nncc(C(C#N)C3=NC(C)(C)CN3C(C)C)c2cc1OC (configuration not stated) the results were RBX1-CUL1 inh 5.9.
For CCOc1cc(/C=N/NC(=O)C(CSCc2ccccc2)NC(=O)c2cc([N+](=O)[O-])cc([N+](=O)[O-])c2)ccc1OCc1ccccc1 (configuration not stated) the results were RBX1-CUL1 inh -1.4.
`O=C1NN(c2ccc(I)cc2)C(=O)/C1=C\c1ccc(N2CCOCC2)cc1` gave RBX1-CUL1 inh -2.8.
Screening CC(C)(C)c1ccc(C(=O)CSc2nnc(-c3ccncc3)o2)cc1 returned RBX1-CUL1 inh -1.4.
Screening COc1cccc(N2C(=NC(=O)c3ccc(Br)cc3)SC3CS(=O)(=O)CC32)c1 (configuration not stated) returned RBX1-CUL1 inh 10.0.
For Cc1ccccc1COc1ccc(Br)cc1/C=C1\C(=O)NN(c2ccccc2)C1=O the results were RBX1-CUL1 inh 49.5*.
`O=C(COC(=O)c1ccc(NC(=O)c2ccc(Cl)cc2)cc1)c1cccc([N+](=O)[O-])c1` gave RBX1-CUL1 inh 2.1.
Screening O=C1c2ccccc2-c2nc3nsnc3nc21 returned RBX1-CUL1 inh 86.9*.
O=C(Nc1cccc(Cl)c1)Nc1ccccc1C(=O)O was read as RBX1-CUL1 inh 2.3.
For c1ccc(CC2CCN(Cc3csc(-c4ccccc4)n3)CC2)cc1 the results were RBX1-CUL1 inh -7.5.
For Cc1ccccc1NC(=O)C1C2c3ccccc3OC1(C)N=c1s/c(=C/c3cnn(C)c3C)c(=O)n12 (configuration not stated) the results were RBX1-CUL1 inh -4.1.
For O=c1c(Cl)nc(Cl)cn1-c1ccc(Cl)c(Cl)c1 the results were RBX1-CUL1 inh 32.4*.
For CC(=O)NC1=NC(=O)/C(=C/c2sccc2C)S1 the results were RBX1-CUL1 inh 2.5.
Screening CN1C(=O)C(=O)C2c3ccccc3C(=O)c3c(Cl)cc(Cl)c1c32 (configuration not stated) returned RBX1-CUL1 inh 32.9*.
Screening COc1ccc(C(=O)Oc2ccc(/C=c3/sc4n(c3=O)C(c3ccccc3Cl)C3=C(N=4)c4ccccc4CC3)cc2)cc1 (configuration not stated) returned RBX1-CUL1 inh -8.8.
C=CCOc1ccc(/C=C2\C(=O)NN(c3ccc(Cl)cc3)C2=O)cc1OC was read as RBX1-CUL1 inh -10.4.
`CCOC(=O)c1c2c(n(CC(=O)c3ccc(Br)cc3)c1C)C(=O)C(=O)c1ccccc1-2` gave RBX1-CUL1 inh -2.5.
`COc1cc(/C=C2\C(=O)NN(c3ccccc3)C2=O)cc(Cl)c1OCCCOc1ccccc1` gave RBX1-CUL1 inh 93.5*.
`N#CC1C(=N)Oc2cc(O)c(C=Nc3ccc(Cl)c(Cl)c3)cc2C1c1cccc(I)c1` (configuration not stated) gave RBX1-CUL1 inh 0.5.
Screening CCOc1cc(/C=C2\C(=O)NN(c3ccccc3)C2=O)cc(Cl)c1OCCOc1cc(C)ccc1C returned RBX1-CUL1 inh 43.5*.
`Cc1cc(C)n2nc(C(=O)O)cc2n1` gave RBX1-CUL1 inh 3.6.
CCc1noc(C)c1C(=O)NC1CCCCCC1 was read as RBX1-CUL1 inh 5.6.
`CCCC(=O)NC(C)c1cc(C)ccc1C` (configuration not stated) gave RBX1-CUL1 inh -3.9.
`CCc1nc2sc(C(=O)c3ccc(Br)cc3)c(N)c2c2c1CCCC2` gave RBX1-CUL1 inh 2.0.
`CC(C)Oc1ccccc1/C=N\NS(=O)(=O)c1cc(Cl)ccc1Cl` gave RBX1-CUL1 inh -5.7.
Clc1ccc2c(NCCN3CCN(CCCCCCCN4CCN(CCNc5ccnc6cc(Cl)ccc56)CC4)CC3)ccnc2c1 was read as RBX1-CUL1 inh 26.8*.
`CCOc1cc(/C=C2\C(=O)NN(c3ccccc3)C2=O)cc(Br)c1OCc1ccc(Cl)c(Cl)c1` gave RBX1-CUL1 inh 11.8.
For COc1ccc(/C=N/OC(=O)c2ccccc2)cc1 the results were RBX1-CUL1 inh 4.4.
Screening COC(=O)c1cc(Br)cc(O)c1O returned RBX1-CUL1 inh 83.1*.
`CCSC1=N/C(=C\c2ccc(C(=O)O)cc2)C(=O)S1` gave RBX1-CUL1 inh 3.4.
`O=c1/c(=C\c2ccc(F)cc2)sc2n1C(c1ccc(Cl)cc1Cl)C1=C(N=2)c2ccccc2CC1` (configuration not stated) gave RBX1-CUL1 inh -5.1.
C[N+]1(C)CCC(C2c3ccccc3CSc3sccc32)CC1 (configuration not stated) was read as RBX1-CUL1 inh -3.2.
For CCOc1cc[n+](CC)c(-c2ccccc2)n1 the results were RBX1-CUL1 inh 0.1.
Screening COc1ccc(Cn2c(NC(=O)Cc3cccs3)c(C#N)c(-c3ccccc3)c2-c2ccccc2)cc1 returned RBX1-CUL1 inh 6.9.
`O=C(O)c1cc(S(=O)(=O)O)cc(Nc2c3ccccc3nc3ccccc23)c1O` gave RBX1-CUL1 inh -7.5.
For S=C(NCc1ccc(Cl)cc1)Nc1ccc(Cl)cc1 the results were RBX1-CUL1 inh 6.7.
Cc1cc(NC(=O)c2ccc(Br)o2)ccc1Br was read as RBX1-CUL1 inh -2.2.
Screening Cc1c(N=Cc2cc3c(cc2[N+](=O)[O-])OCO3)cccc1[N+](=O)[O-] returned RBX1-CUL1 inh 90.7*.
CCC(=O)c1ccc(OCC(N)=O)cc1 was read as RBX1-CUL1 inh 0.6.
`COc1ccc(C2C3=C(N=c4s/c(=C/c5c[nH]c6ccccc56)c(=O)n42)c2ccccc2CC3)cc1OC` (configuration not stated) gave RBX1-CUL1 inh -3.0.
CCOC(=O)NC1(C(Cl)(Cl)Cl)Oc2ccc(Cl)cc2O1 (configuration not stated) was read as RBX1-CUL1 inh 1.7.
O=C(O)CCNc1cccc2ncccc12 was read as RBX1-CUL1 inh 80.8*.
O=c1ccccc2c(/C=C/c3ccc(Cl)cc3Cl)nn(-c3ccccc3)c12 was read as RBX1-CUL1 inh 26.5*.

Screening data as filed in PubChem BioAssay.
